In PubChem BioAssay AID2391 (Southern Research Specialized Biocontainment Screening …, 2010):
Hit rate of the full screen: of about 310,000 compounds, about 410 (0.13%) were called active. Inconclusive results (about 2%) are left out. How the calls were made is not given here. A selection follows. Potency and affinity values are given separately.

Assay: inhibition of RSV-induced cytopathic effect – HEp-2 cells, primary 10 µM value included (AID 2391)
Details: at 10 µM, active compounds read high

| SMILES | CPE inhibition |
| --- | --- |
| CCNC(=S)N1CCN(c2nc(-c3ccc(F)cc3)cs2)CC1 | 2.45% (inactive) |
| O=C(c1ccc(-c2ccccc2Cl)o1)N1CCN(S(=O)(=O)c2cccs2)CC1 | 0.24% (inactive) |
| CCOC(=O)[C@H]1[C@H]2COc3cc(OC)ccc3[C@@H]2N2C(=O)CN(Cc3ccc(OC)cc3)C(=O)[C@@]12C | 2.03% (inactive) |
| COc1ccc(NC(=S)NCCN2CCC(C)CC2)cc1Cl | -1.89% (inactive) |
| CC(C)OCCCNC(=O)c1ccc2c(c1)NC(=O)c1ccccc1S2 | 3.89% (inactive) |
| COc1ccc(C(=O)c2coc3ccc(OC(C)=O)cc23)cc1 | 4.53% (inactive) |
| COc1ccc2occ(C(C)=O)c2c1 | 0.49% (inactive) |
| CN1C=C(C(F)(F)F)C=C/C1=C(\C#N)c1nnc2n1CCCCC2 | 1.8% (inactive) |
| COc1ccc(C2CCCN2C(=O)Nc2ccccc2)cc1OC (centres undefined) | 2.18% (inactive) |
| COc1ccc(CNC(=O)CCCn2nc(C)n3ccnc3c2=O)cc1 | 1% (inactive) |
| C=Cn1cc[n+](CC(=O)c2cccs2)c1 | 0.58% (inactive) |
| COc1ccc2[nH]cc(C(=O)CN3CCC(C)CC3)c2c1 | 0.91% (inactive) |
| COc1ccc2[nH]cc(C(=O)CN3CCCCC3)c2c1 | -0.42% (inactive) |
| O=C1CCCN1c1ccc(C(=O)N(Cc2nnc(-c3ccc(Cl)cc3)o2)C2CC2)cc1 | 1.99% (inactive) |
| O=C(c1ccc(Cl)c(S(=O)(=O)N2CCOCC2)c1)N(Cc1nnc(-c2ccccc2Cl)o1)C1CC1 | 14.6% (inactive) |
| CC(C)CCOC(=O)C(C)Sc1n[nH]c(=O)[nH]c1=O (centres undefined) | 8.79% (inactive) |
| Cc1c(NC(=S)NC(=O)c2ccc(-c3ccc(Cl)cc3)o2)cccc1C(=O)O | 53.5% (inactive) |
| O=C(NC(=S)Nc1ccccc1O)c1ccc(-c2ccc(Cl)cc2)o1 | -1.25% (inactive) |
| Cc1ccc(NC(=S)NC(=O)c2ccc(-c3ccc(Cl)cc3)o2)c(O)c1 | 1.42% (inactive) |
| Cc1cc(O)c(NC(=S)NC(=O)c2ccc(-c3ccc(Cl)cc3)o2)cc1C | 11.3% (inactive) |
| COC(=O)c1ccccc1NC(=O)c1ccc(-c2ccc(Br)cc2)o1 | 4.75% (inactive) |
| O=C(O)c1ccc(NC(=S)NC(=O)c2ccc(-c3ccc(Br)cc3)o2)cc1 | 10.7% (inactive) |
| O=C(N/C(=C/c1cccc([N+](=O)[O-])c1)C(=O)N1CCCCC1)c1ccco1 | -0.57% (inactive) |
| Cc1ccc(S(=O)(=O)NC(C)(C)CN2CCNCC2)cc1 | -0.5% (inactive) |

| SMILES | CPE inhibition |
| --- | --- |
| O=C(CCCCCN1C(=O)c2cccc3cccc(c23)C1=O)N1CCOCC1 | 2.04% (inactive) |
| CCCc1c(NC(=O)Nc2ccc(F)cc2)cnn1-c1ccc(Cl)cc1 | 4.89% (inactive) |
| CCCc1c(C(=O)Nc2ccc(F)cc2)cnn1-c1ccccc1 | 3.97% (inactive) |
| O=C(c1ccco1)N1CCN(c2ccccc2F)CC1 | 0.67% (inactive) |
| CNC(=O)N1c2ccccc2C=Cc2ccccc21 | 0.96% (inactive) |
| CCN(CC)C(=O)N1c2ccccc2Sc2ccccc21 | 11.5% (inactive) |
| Cc1ccc(NC(=O)c2cccs2)cc1NC(=O)c1ccccc1Cl | 2.07% (inactive) |
| COc1cc(NC(=S)NC(=O)c2c(OC)cccc2OC)ccc1NC(=O)c1cccs1 | 2.67% (inactive) |
| COc1cc(NC(=S)NC(=O)c2cc(C)cc(C)c2)ccc1NC(=O)c1cccs1 | 7.54% (inactive) |
| COc1cccc(C(=O)Nc2cc(NC(=O)c3cccs3)ccc2C)c1 | 10.5% (inactive) |
| CCCCN(C)CCNC(=O)c1cn(C)c(=O)c2c1c1ccccc1n2C | 1.07% (inactive) |
| COc1ccc(OC)c(C2C(C#N)=C(N)N(N(C)C)C3=C2C(=O)CC(C)(C)C3)c1 (centres undefined) | 1.69% (inactive) |
| Nc1ccc2nc(SCC(=O)N3CCOCC3)sc2c1 | 0.05% (inactive) |
| CCN(CC)CCNC(=O)c1ccc(NC(=O)Cc2ccccc2F)cc1 | -0.24% (inactive) |
| COc1ccc(Cl)cc1NC(=O)NCc1cccnc1 | 2.51% (inactive) |
| Nc1nnnn1/N=C/c1ccc(Br)cc1 | 7.9% (inactive) |
| Nc1nnnn1/N=C/c1ccc(F)cc1 | 1.72% (inactive) |
| O=C(COc1ccccc1[N+](=O)[O-])OCCCOC(=O)COc1ccccc1[N+](=O)[O-] | 0.68% (inactive) |
| CCN1/C(=C2\C(=O)N(C)C(=S)N2c2ccccc2)C=Cc2ccccc21 | 1.96% (inactive) |
| CC1(C)Cc2cccc(OCC(=O)Nc3cccnc3)c2O1 | 0.28% (inactive) |
| CC1(C)Cc2cccc(OCC(=O)Nc3nccs3)c2O1 | 1.37% (inactive) |
| COc1ccc(C)cc1Nc1n[n+](-c2ccccc2)c(-c2cc(OC)c(OC)cc2Br)s1 | 13.7% (inactive) |
| COC(=O)c1cc(NS(=O)(=O)c2ccc(NCc3cccnc3)c([N+](=O)[O-])c2)cc(C(=O)OC)c1 | 1.44% (inactive) |
| COc1ccccc1NC(=O)N1CCN(c2ccc3nnc(-c4ccc(F)cc4)n3n2)CC1 | 20.8% (inactive) |

| SMILES | CPE inhibition |
| --- | --- |
| CCSc1ccccc1C(=O)N1CCC2(CC1)CC(=O)c1ccccc1O2 | 2.51% (inactive) |
| Cc1ccccc1NC(=O)COc1cccc2c1CCNC2=O | -2.82% (inactive) |
| COc1cccc(NC(=O)COc2cccc3c2CCNC3=O)c1 | -2.16% (inactive) |
| CCOC(=O)NC(Nc1ccc(C)cn1)(C(F)(F)F)C(F)(F)F | 0.51% (inactive) |
| Cc1cccc(C(=O)NC2CCN(CC(=O)N3CCOCC3)CC2)c1 | 0.56% (inactive) |
| O=C(c1ccc(Br)o1)N1CCN(c2ccc3nnc(-c4ccc(F)cc4)n3n2)CC1 | 1.21% (inactive) |
| c1ccc(-c2nnc3ccc(N4CCCC4)nn23)cc1 | 13.9% (inactive) |
| COc1cc(F)ccc1CN1CCC(n2nccc2NC(=O)C2CCOC2)CC1 (centres undefined) | -1% (inactive) |
| Cc1cc(C(=O)Cn2nnc3ccccc3c2=O)c(C)n1-c1c(C)n(C)n(-c2ccccc2)c1=O | 2.35% (inactive) |
| COc1ccc(-n2c(C)cc(C(=O)Cn3nnc4ccccc4c3=O)c2C)cc1 | 2.15% (inactive) |
| CN(C)c1ccc(CN(CC2CCCO2)C(=O)c2cccs2)cc1 (centres undefined) | -0.5% (inactive) |
| Cn1c(=O)c2c(n(Cc3ccccc3)c1=O)NC(=O)C2CC(=O)O (centres undefined) | 0.62% (inactive) |
| Cc1ccccc1OCCC(=O)Nc1ccc2c(C)cc(=O)oc2c1 | 1.79% (inactive) |
| CCC(C)n1c(SCC(=O)Nc2ccccc2C(F)(F)F)nc2ccsc2c1=O (centres undefined) | 13.6% (inactive) |
| COCCN(C(=O)C(C)C)c1nnc(-c2ccc(C)cc2)s1 | 1.29% (inactive) |
| COCCN(C(=O)C1CC1)c1nnc(-c2cccc(C)c2)s1 | 14% (inactive) |
| C=CCc1cccc(/C=N/NC(=O)c2ccccc2OC)c1O | 4.29% (inactive) |
| O=C(O)c1ccccc1Nc1ccccc1C(=O)O | 0.65% (inactive) |
| COc1ccc(Nc2ccccc2C(=O)O)cc1 | -0.36% (inactive) |
| O=C(O)c1ccccc1Nc1ccccc1 | 2.02% (inactive) |
| O=C(O)c1cc([N+](=O)[O-])ccc1Nc1ccccc1 | 2.12% (inactive) |
| O=C(NCCOc1ccccc1Cl)c1ncn[nH]1 | 0.27% (inactive) |
| CSc1ccc(S(=O)(=O)NCCSC(C)(C)C)cc1 | -1.64% (inactive) |
| COc1cc(CC2COC(c3ccc(O)c(OC)c3)C2COC(C)=O)ccc1O (centres undefined) | 5.55% (inactive) |

| SMILES | CPE inhibition |
| --- | --- |
| CCOC(=O)CCCNC(=O)CCNC(=O)c1ccc(OCCC(C)C)cc1 | -2.65% (inactive) |
| Cc1ccc(C(=O)N2CCN(c3ccc(NC(=O)c4cccs4)cc3)CC2)cc1 | 3.02% (inactive) |
| Cc1ccc(OCc2cc(C(=O)NCc3cnn(-c4cccc(F)c4)c3)no2)cn1 | -0.86% (inactive) |
| Cc1nn(-c2ccccc2)c(C)c1/C=N/N1CCN(c2ccccc2)CC1 | 2.1% (inactive) |
| Cc1nn(-c2ccccc2)c(C)c1/C=N/O | 5.01% (inactive) |
| CC(=O)N1c2ccccc2Nc2ccccc21 | 0.92% (inactive) |
| CC(C)(C)C(=O)CC1(O)C(=O)N(Cc2ccccc2)c2ccccc21 (centres undefined) | 1.23% (inactive) |
| Cc1cccc(NC(=O)CSc2nc3ccccc3nc2N2CCCC2)c1 | 43.3% (inactive) |
| COc1cccc(NC(=O)CSc2nc3ccccc3nc2N2CCOCC2)c1 | 1.87% (inactive) |
| COc1ccc(NC(=O)CSc2nc3ccccc3nc2N2CCCC2)cc1 | 5.07% (inactive) |
| Cc1cc(C)cc(NC(=O)CSc2nc3ccccc3nc2N2CCCCC2)c1 | -0.51% (inactive) |
| O=C(CCN1c2ccccc2Sc2ccccc21)OCC(=O)N1CCN(C(=O)c2ccco2)CC1 | 5.26% (inactive) |
| Cc1cc(C)cc(NC(=O)c2ccc(CNc3c(N4CCCC4)c(=O)c3=O)cc2)c1 | 2.89% (inactive) |
| CCOC(=O)/C(C#N)=C/c1c(N2CCN(C)CC2)nc2c(C)cccn2c1=O | 1.42% (inactive) |
| COc1ccc(NC(=S)N2CCN(c3ccccc3)CC2)c(OC)c1 | 3.36% (inactive) |
| CC(Sc1n[nH]c(N)n1)C(=O)Nc1ccccc1-c1ccccc1 (centres undefined) | -0.4% (inactive) |
| CCOC(=O)C1(CCOc2ccccc2)CCN(Cc2cccn2-c2ncccn2)CC1 | -2.95% (inactive) |
| OCC1(CCOc2ccccc2)CCN(Cc2ccncc2)CC1 | -0.49% (inactive) |
| COc1cc(OC)c(OC)cc1/C=N/NC(=O)c1cccc(S(=O)(=O)N2CCOCC2)c1 | 0.2% (inactive) |
| Cc1cccc(NC(=O)C2CCN(S(=O)(=O)c3ccc4c(c3)NC(=O)CO4)CC2)c1C | 0.6% (inactive) |
| O=C(O)c1[nH]c2ccc(Cl)cc2c1CC(=O)N1CCN(C(=O)c2ccco2)CC1 | 0.74% (inactive) |
| O=C(c1cc2cc(Cl)ccc2[nH]1)N1CCN(C(=O)c2ccco2)CC1 | 1.05% (inactive) |
